Bioassay records as filed in PubChem.
The list is not random: actives were taken first. Their share in the collection is about 3.6%.
Giardia FBPA inh: blocks Giardia fructose-bisphosphate aldolase activity; A8B2U2; purified Giardia FBPA; Potency, µM (doses to about 59.6 µM), inactives show at the top dose activity, negative = inhibition, usual class: inhibitors; 0.71% of 290,000 active; AID 2451; note: nearly all actives have a fitted effect of over 55% in size
Target sequence (A8B2U2 whole entry, looked up): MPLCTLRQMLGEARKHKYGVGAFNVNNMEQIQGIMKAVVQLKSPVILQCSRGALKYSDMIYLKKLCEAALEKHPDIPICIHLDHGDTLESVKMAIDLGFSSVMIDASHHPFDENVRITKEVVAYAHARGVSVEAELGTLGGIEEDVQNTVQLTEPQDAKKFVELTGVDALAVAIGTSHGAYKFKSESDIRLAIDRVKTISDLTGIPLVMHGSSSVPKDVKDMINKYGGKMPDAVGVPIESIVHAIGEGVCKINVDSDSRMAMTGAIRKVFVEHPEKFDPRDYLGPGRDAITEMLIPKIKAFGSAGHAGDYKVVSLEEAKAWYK
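Giardia FBPA (40 nM reagent) was preincubated 10 min at RT with compound (up to 57.5 uM final), then substrate plus GAPDH/TPI/NAD/arsenate coupling system with diaphorase/resazurin was added; resorufin fluorescence (525/598 nm) was read after 20 min.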
AmpC detergent: inhibitors of E. coli AmpC beta-lactamase with detergent; AmpC hydrolysis of nitrocefin, absorbance 480 nm, 0.01% Triton; Potency, µM (highest dose often 114 µM), for the others: top-dose activity change, negative = inhibition, actives largely listed as inhibitors; 0.041% of 370,000 active; AID 485294;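 note: 0% = no-compound wells and -100% = no-enzyme wells; nearly all actives have a fitted effect of over 25% in size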
Target sequence (P00811 whole entry, looked up): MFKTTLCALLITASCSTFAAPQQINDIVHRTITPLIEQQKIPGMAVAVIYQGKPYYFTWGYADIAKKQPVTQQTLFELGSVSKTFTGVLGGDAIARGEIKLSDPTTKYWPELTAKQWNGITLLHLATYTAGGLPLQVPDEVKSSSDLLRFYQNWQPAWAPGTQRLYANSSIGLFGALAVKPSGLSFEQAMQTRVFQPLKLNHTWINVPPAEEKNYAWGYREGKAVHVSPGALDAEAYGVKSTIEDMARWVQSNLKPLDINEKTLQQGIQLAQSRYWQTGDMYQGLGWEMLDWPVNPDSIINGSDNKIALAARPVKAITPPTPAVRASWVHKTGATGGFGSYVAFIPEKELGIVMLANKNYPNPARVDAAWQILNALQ
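AmpC (5.3 nM in the dispensed reagent) in 20 mM phosphate pH 7.0 with 0.01% (detergent screen) or 0.0001% Triton X-100 was preincubated with compounds for 15 min at room temperature. Nitrocefin was then added from an 800 uM solution, and hydrolysis was followed at 480 nm.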
Sm TGR inh: S. mansoni TGR enzyme inhibition; Q962Y6; AID 485364; purified TGR, DTNB reduction, TNB absorbance 405 nm; Potency, µM (top dose mostly 114 µM), inactives show at the top dose activity change, negative = inhibition, most hits filed as inhibitors; 3% of 360,000 active; note: nearly all actives have a fitted effect of over 60% in size
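Kinetic colorimetric format: TGR-catalysed, NADPH-driven DTNB reduction monitored via TNB absorbance. Enzyme dispensed at 20 nM; compound exposure 15 min at room temperature before reaction start.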
AmpC inh no detg: inhibitors of E. coli AmpC beta-lactamase without detergent; 0.52% of 330,000 active; Potency, µM (highest dose often 57.1 µM), for the others: top-dose activity change, negative = inhibition, usual class: inhibitors; AmpC nitrocefin hydrolysis, absorbance 480 nm, 0.0001% Triton;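 note: plate controls were no compound for no effect and no enzyme for full effect; nearly all actives have a fitted effect of over 20% in size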
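AmpC (5.3 nM in the dispensed reagent) in 20 mM phosphate pH 7.0 with 0.01% (detergent screen) or 0.0001% Triton X-100 was preincubated with compounds for 15 min at room temperature. Nitrocefin was then added from an 800 uM solution, and hydrolysis was followed at 480 nm.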
* hit, by the source's call; u = inconclusive; x = no result given. Calls come from the whole dose curve; as a rule, active = well fitted curve in the direction sought with a large enough effect; inconclusive = small, poorly fitted or top-dose-only effect, or another doubt; inactive = no such curve, though single readings can be large; an effect the other way counts as inactive or inconclusive. Unless noted, % is set by controls: 0 for no effect and ±100 for the full control effect; potency is the fitted concentration of half-maximal effect.

SMILES | Giardia FBPA inh | AmpC detergent | Sm TGR inh | AmpC inh no detg
NC1=NC(=O)/C(=C/c2cccc(-c3ccc(S(N)(=O)=O)cc3)c2)S1 | -1% | -2% | 10µM* | -58%
COc1ccc(S(=O)(=O)Nc2ccc(O)c(Sc3ncn[nH]3)c2)cc1 | -21% | u | -10% | -27%
COc1ccccc1/C=N/NC(=O)CO | 0% | -1% | 2% | -37%
Cc1ccc(C)n1-c1ccc2c(c1)COC2=O | -15% | 2% | 11µM* | -17%
CC(=O)Nc1ccc(SCC(c2ccccc2)N2CCN(C)CCC2=O)cc1 (stereo unspecified) | 6% | x | x | x
O=C(/C=C/c1ccco1)NCCc1ccc(F)cc1 | -13% | -5% | 7.1µM* | -25%
COCCNC(=O)c1cccc(S(=O)(=O)N2CC3(C)CC2CC(C)(C)C3)c1 (stereo unspecified) | x | -5% | 79µM* | 52%
CC(C)NC(=O)c1cc2n(n1)C(C(F)(F)F)CC(c1ccco1)N2 (stereo unspecified) | -1% | u | 0% | 27%
O=C(N/N=C/c1ccccn1)c1cc(-c2cccc3ccccc23)n[nH]1 | -4% | -20% | -8% | -38%
Cc1cc(C)cc(N(C(=O)Cn2nnc3ccccc32)C(C(=O)NCc2ccco2)c2ccncc2)c1 (stereo unspecified) | -25% | 19% | 35µM* | 28%
COc1c(Cl)ccc(Cl)c1C(=O)NC(=S)N1CCOCC1 | -18% | -8% | -8% | -16%
COc1cccc2c1-c1c(O)cccc1C2=O | -3% | -12% | -6% | -18%
CCN(CC(=O)NCc1ccc(F)cc1)C(=O)/C=C/c1ccco1 | 0% | 5% | 20µM* | -14%
Cc1ccc(C(CCN(Cc2ccccc2)C(=O)c2ccco2)c2ccco2)cc1 (stereo unspecified) | -3% | -9% | 20µM* | u
Cc1nc2nc(N)nn2c(C)c1C/C=C/c1ccccc1 | -4% | u | 16µM* | -11%
COc1cccc(-n2nc(C#N)c(Cl)cc2=O)c1 | 3% | -1% | 2.5µM* | -21%
C/C(=C\c1cc2ccccc2o1)C1Nc2cccc3cccc(c23)N1 | x | 6% | 13µM* | -10%
Clc1nc(CN2CCOCC2)nc2sc3c(c12)CCC3 | 0% | 2% | -34% | -2%
CCc1ccc(OC(=O)/C=C/c2ccco2)cc1 | 6% | -15% | 28µM* | -28%
O=C(NC(n1ccc(=O)[nH]c1=O)C(Cl)(Cl)Cl)C12CC3CC(CC(C3)C1)C2 (stereo unspecified) | 9% | -11% | 40µM* | -29%
COc1cc(OC)cc(-c2sc3ccc(OC)cc3c2C#CCCO)c1 | x | -8% | 25µM* | 87%
COc1cc(CC(=O)N(CC(C)C)C2CCS(=O)(=O)C2)cc(OC)c1OC (stereo unspecified) | x | x | x | -1%
O=C(CSc1nc2ncc(Br)cc2[nH]1)c1cccc([N+](=O)[O-])c1 | -24% | u | -4% | 32µM*
O=C(/C=C/c1ccc(-c2ccccc2[N+](=O)[O-])o1)c1ccco1 | u | 1% | 35µM* | -46%
Cc1ccc(/C=C2/C(=O)NC(=O)N(CCc3ccc(F)cc3)C2=O)o1 | 8% | -2% | u | -36%
SMILES | Giardia FBPA inh | AmpC detergent | Sm TGR inh | AmpC inh no detg
O=C(Nc1cccnc1)c1cccs1 | 0% | 4% | 2% | 0%
Nc1ccccc1SC1CC(=O)N(c2ccc3c(c2)OCCO3)C1=O (stereo unspecified) | 2% | 7% | 9% | -35%
Cc1ccc(CNC(=O)/C=C/c2ccc(Br)o2)cc1 | 0% | u | 8.9µM* | -57%
COc1ccc(C(=O)N/N=C/c2ccc(OC)c(COc3ccccc3)c2)cc1 | x | 4% | -1% | 78%
O=C(NCc1ccco1)c1c2c(nc3ccccc13)CCC2 | -16% | -13% | 40µM* | -23%
COc1cc(/C=C2\C(=O)N(c3ccccc3)N=C2C)ccc1Oc1ccc([N+](=O)[O-])cc1[N+](=O)[O-] | -27% | -22% | 14µM* | -33%
Cc1ccc(C(=O)Nc2nnc(S(=O)(=O)N(C)Cc3ccco3)s2)cc1 | x | 14% | 10% | x
CC1S/C(=N/N=C/c2ccco2)N(Cc2ccc(F)cc2)C1=O (stereo unspecified) | -5% | 11% | 32µM* | -18%
CCOC(=O)c1cccc(NC(=O)N2CC(CC)Sc3ccccc32)c1 (stereo unspecified) | x | 18% | 6% | x
CN(Cc1ccccc1)Cc1c(O)ccc2ccccc12 | u | -20% | 0.89µM* | -24%
Cc1ccc(/C=C/C(=O)NCc2cccs2)cc1 | -4% | -7% | 3% | -9%
CN(C)c1oc(-c2ccccc2[N+](=O)[O-])nc1C#N | u | 9% | 35µM* | -8%
O=C(O)CC12CC3CC(C1)CC(n1ncc(NCc4ccccc4Cl)c(Cl)c1=O)(C3)C2 | -1% | -2% | -5% | -11%
Cc1cc(SCC(=O)c2cccs2)nc2c(C)cccc12 | -9% | u | 3% | -33%
CCc1ccc(CN2CCC(CO)(CC3CCCCO3)CC2)o1 (stereo unspecified) | -2% | 8% | 0% | -5%
CN1C[C@@H](CO)C=C2c3cccc4[nH]cc(c34)CC21 (stereo partly specified) | -1% | x | x | x
NC(=O)Nc1ccc(Cl)cc1 | 0% | 0% | 12% | -13%
Cc1ccc(-c2cc(C(=O)Nc3ccc(S(=O)(=O)Nc4cc(C)on4)cc3)c3ccccc3n2)c(C)c1 | 4% | u | 8% | 10µM*
O=C1CC(Sc2ccc(Cl)cc2)C(=O)N1Cc1ccncc1 (stereo unspecified) | 1% | -3% | 7.1µM* | -7%
CCN(CC)C(=O)CSc1nnc(-c2ccco2)n1Cc1ccco1 | -3% | 0% | 50µM* | -12%
CS/C(=N\S(=O)(=O)c1ccccc1)c1ccccc1 | 19% | u | 3% | -18%
O=C(Nc1nc(-c2ccccc2)cs1)Nc1ccc(F)cc1F | -1% | -2% | 53% | 20µM*
Cc1[nH][nH]c(=O)c1C(c1ccc(-c2cccc(Cl)c2)o1)c1c(C)[nH][nH]c1=O | 5µM* | 1% | 7.1µM* | -35%
COc1ccc(-c2nc(CS(=O)CC(=O)NCCC3=CCCCC3)c(C)o2)cc1 (stereo unspecified) | -2% | -11% | 40µM* | 103%
O=C1C2C3C=CC(CO)(O3)C2C(=O)N1c1ccc(-c2ccccc2)cc1 (stereo unspecified) | -11% | -17% | 0.5µM* | -4%
O=C1NC(=S)S/C1=C\c1ccc(SCc2ccco2)o1 | -25% | u | 1.3µM* | -49%
COc1ccc2c(c1)CC(NC(=O)Nc1ccc(Br)c(C)c1)CO2 (stereo unspecified) | x | 25% | 8% | x
COc1ccc(NC(=S)Nc2cc(S(=O)(=O)N3CCCCC3)ccc2OC)cc1 | -10% | -20% | -21% | -58%
CC[C@H](C)[C@H](NC(=O)[C@H](Cc1ccc(O)cc1)NC(=O)[C@@H](NC(=O)[C@H](CCCNC(=N)N)NC(=O)[C@@H](N)CC(=O)O)C(C)C)C(=O)N[C@@H](Cc1cnc[nH]1)C(=O)N1CCC[C@H]1C(=O)N[C@@H](Cc1ccccc1)C(=O)N[C@@H](Cc1cnc[nH]1)C(=O)N[C@@H](CC(C)C)C(=O)N[C@@H](CC(C)C)C(=O)N[C@H](C(=O)N[C@@H](Cc1ccc(O)cc1)C(=O)N[C@@H](CO)C(=O)O)C(C)C | -3% | x | x | x
